Peg3 prom inh = Peg3 promoter activity inhibition; HeLa PEG-Prom luciferase reporter, luminescence, overnight; inhibition, % at 20 µM; actives 1.7% (n = 360,000);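 active = inhibition of at least 50% at 20 µM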
KKLEB tox = counter-screen for CF NF-kB inhibitors: cytotoxicity; activity change (cytotoxicity), % at 5 µM; KKLEB CF airway cells viability, ATPlite luminescence, overnight; stronger effect = lower value; cells stimulated with P. aeruginosa culture filtrate; actives 0.36% (n = 360,000); AID 602141;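 active = corrected activity change at or below -50% at 5 µM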
TROY NFkB inh = TROY signaling inhibition | Q293 LMP1-TROYcd NF-kB luciferase reporter, 4 h | inhibition, % at 10 µM | actives 0.98% (n = 360,000) | AID 1347056;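 active = compounds whose plate-normalised and pattern-corrected inhibition of the luciferase reporter signal at the single screening dose is 50% or more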
TWEAK-Fn14 inh = inhibitors of TWEAK-Fn14 interaction signaling | TWEAK-stimulated Fn14 reporter cells, luciferase luminescence, 8 h | inhibition, % at 10 µM | actives 2% (n = 360,000); in the data active = inhibition above about 50%
CF NFkB inh = blocks PAF-induced NF-kB reporter in cystic fibrosis cells. actives 0.86% (n = 360,000). inhibition, % at 5 µM. KKLEB NF-kB-GFP reporter, GFP fluorescence overnight;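 active = at least 50% inhibition at 5 µM, scaled per plate between neutral and stimulator controls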;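 note: PAF is a Pseudomonas aeruginosa culture filtrate used as stimulus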
HIF-2a inh = HIF-2a inhibition; actives 0.72% (n = 360,000); 786-0 RCC cells HIF-2a reporter, luciferase luminescence, overnight; inhibition, % at 18.8 µM; AID 624352;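 active = inhibition of the luminescence signal of 40% or more relative to plate controls, in a single-dose primary screen at 18.75 µM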
Numbers stand for hits; 0 = inactive; - = no result shown. Rows were chosen to be rich in hits. Some 4% of all compounds tested hit in one or more screens of this group.

SMILES	Peg3 prom inh	KKLEB tox	TROY NFkB inh	TWEAK-Fn14 inh	CF NFkB inh	HIF-2a inh
O=S1(=O)CC(c2ccccc2)=NN=C(c2ccccc2)C1	0	0	0	89	0	0
Clc1c(Cl)c(Cl)c2n[nH]nc2c1Cl	0	0	59.9	0	0	0
CCn1nnnc1SCC(=O)N1c2ccccc2Sc2ccccc21	0	0	0	63.2	0	0
O=C(N/N=C(\c1ccccc1)c1ccccn1)c1ccccc1Cl	54	0	0	0	0	0
O=C(NC(CO)(CO)CO)c1coc(=O)c(Br)c1	0	0	0	0	0	0
COc1ccc(C(=O)NC2=NCCS2)cc1S(=O)(=O)N1CCOCC1	0	0	0	0	0	0
CN1CCN(CCCNC(=O)c2ccc(/C=C3\Sc4ccccc4N(Cc4ccccc4F)C3=O)cc2)CC1	74.3	0	0	0	0	0
O=C1[C@H](Cc2ccccc2)NCCCC[C@H](c2ccco2)N1Cc1ccccc1	0	0	0	0	0	0
COc1ccc(S(=O)(=O)Nc2ccc3c(c2)OCCO3)cc1OC	0	0	0	55.5	0	0
Cc1nc(Nc2ccc(S(=O)(=O)N3CCCCC3C)cc2)c2nnn(Cc3ccccc3)c2n1 (centres undefined)	0	0	0	66.0	0	0
COc1cccc(C(C)(O)c2nc(-c3cccc4cccnc34)cs2)c1 (centres undefined)	0	0	0	0	0	0
C=CCN1c2ccccc2[C@]23C[C@@H](C(=O)OC)N(C(=O)OCC)C2=NC(C(=O)OC)=C(C(=O)OC)[C@H]13	0	0	0	0	0	0
COc1ccc(/C=C/CN2CCC(C(=O)NC(c3ccc(F)cc3)c3ccc4ccccc4n3)CC2)cc1 (centres undefined)	102.0	0	0	0	0	0
COc1ccc(CCNC(=O)CCC(=O)N2CC(C)Oc3ccccc32)cc1OC (centres undefined)	0	0	0	0	0	0
Cc1ccc(OCc2nc(C#N)c(N3CCN(Cc4ccccc4)CC3)o2)cc1	0	0	0	102.8	0	0
O=C(Nc1nc2ccc(F)cc2s1)c1ccc([N+](=O)[O-])o1	67.3	-61.9	0	0	81.0	0
CCOc1ccc2nc(SCCNS(=O)(=O)c3ccccc3)sc2c1	0	0	0	55	0	0
OCC[C@@H]1C[C@H](O)[C@@H](O)[C@@]2(OCCc3ccccc32)O1	0	0	0	0	0	0
CCOC(=O)c1ccc(N=c2sc(C(=O)OC)cc(=O)n2CCCN2CCOCC2)cc1	0	0	0	0	0	0
CCOC(=O)C1CN(S(=O)(=O)c2cc(OC)ccc2OC)C1	0	0	0	0	0	0
O=C(c1cnn2c1NC(c1ccco1)CC2C(F)(F)F)N1CCN(c2cccc(Cl)c2)CC1 (centres undefined)	50.1	0	0	0	0	0
COC(=O)C1=C(C)N(Cc2ccccc2)C(=NCc2cccc(C(F)(F)F)c2)N[C@H]1c1cccc(F)c1	100	-97	0	0	84	0
O=C1CSC(=S)N1/N=C/c1ccc(O)c(O)c1O	0	0	0	78	0	0
CC[C@@]1(c2ccccc2)C(=O)N(C(=O)OC)N1C(=O)OC	0	0	0	0	0	0
Cc1cc(=O)[nH]c(SCC(=O)Nc2cccc3ccccc23)c1C#N	0	0	51.8	0	0	0
SMILES	Peg3 prom inh	KKLEB tox	TROY NFkB inh	TWEAK-Fn14 inh	CF NFkB inh	HIF-2a inh
COC(=O)c1cc(Cl)c(NC(=O)c2cc3ccccc3o2)cc1OC	0	0	-	54.3	0	0
COc1cccc(-c2nc(CS(=O)(=O)CC(=O)NC3CCCCC3C)c(C)o2)c1 (centres undefined)	0	0	0	0	0	0
CC1CCC(C(C)C)C(OCC(O)CNC(C)c2ccccc2)C1 (centres undefined)	105.8	0	0	0	0	0
O=C(COc1ccc(Cl)cc1)Nc1nc(-c2ccncc2)cs1	0	0	0	0	0	0
CC(C)c1cc(C(=O)N2CCN(C(c3ccccc3)c3ccccc3)CC2)no1	0	0	60.3	0	0	0
CCC(C)n1c(=S)[nH]c2c(sc3ccc([N+](=O)[O-])cc32)c1=O (centres undefined)	0	0	0	0	54.2	0
O=C1NC(=O)C(Cc2ccc(O)cc2)N1 (centres undefined)	0	0	0	0	0	0
CC(C)C[C@H](CO)N(Cc1ccccc1)S(=O)(=O)N(Cc1ccccc1)[C@@H](CO)CC(C)C	53.4	0	0	0	0	0
Cc1ccc(S(=O)(=O)N2CCCCC2)cc1NC(=O)CSc1ncnc2ccccc12	0	0	0	0	0	0
CCCc1cc(=O)oc2cc(OC(C)C(=O)NC3CC(C)(C)NC(C)(C)C3)ccc12 (centres undefined)	0	0	0	0	0	0
CC1=C([N+](=O)[O-])C(c2ccc(Cl)cc2)NC(=O)N1 (centres undefined)	0	0	0	0	0	0
CC(C)(C)S(=O)(=O)N1C[C@@H]2CC/C=C\C/C=C\2[C@H]1CCO	0	0	0	0	0	0
O=[N+]([O-])c1ccc(/C=N/NS(=O)(=O)c2ccc(Cl)cc2)o1	0	0	0	0	0	0
O=C(Nc1ccc(S(=O)(=O)N2CCCCC2)cc1)c1ccc(CN2CCOCC2)cc1	0	0	52.7	68.3	0	0
CCNC(=O)C1(C)CCN(C(=O)c2ccc(F)cc2Cl)C1 (centres undefined)	0	0	0	89.0	0	0
Cc1cc(C)c2nc(N3CCC(C(=O)NCCCN4CC(C)CC(C)C4)CC3)sc2c1 (centres undefined)	104.2	0	0	0	0	0
O=C(Nc1nc(-c2ccccc2)c(C(=O)c2ccccc2)s1)c1ccc(S(=O)(=O)N2CCCCC2)cc1	0	0	0	52	0	0
CCCCCNC(=O)c1cccc(S(=O)(=O)N2CC3(C)CC2CC(C)(C)C3)c1 (centres undefined)	0	0	0	0	0	0
C#CCn1c(=NC(=O)c2cc(Cl)sc2Cl)sc2cc(S(N)(=O)=O)ccc21	0	0	0	0	0	0
Cn1c(N)c(C(=O)CSc2nn(-c3ccc(F)cc3)c(=S)s2)c(=O)n(C)c1=O	0	0	0	60	0	0
O=C1NCCc2c1[nH]c1ccccc21	0	0	0	0	0	0

Source: PubChem (Sanford-Burnham Center for Chemical Genomics)
